# Sampled rows, rich in hits. Any-hit rate of the full collection: about 7.3%.
# NPC1 prom act – activates the NPC1 promoter; AID 485313; Potency, µM (titrated, usually from 9.22 µM), inactives show top-dose activation, usual class: activators; 320,000 compounds, 2.4% hits; Huh7 NPC1 promoter luciferase reporter, 24 h; further: % of control where 0% means no effect; nearly all actives have a fitted effect of over 60% in size
#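 Cells: Huh7 expressing luciferase under the NPC1 promoter, 1500/well. Seeded 2 h, compound added, incubated 24 h at 37 °C. Luciferase reagent, 10 min ambient, then luminescence.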
# SMN2 splice enh – SMN2 splice variant enhancement | HEK293 SMN2-luciferase splicing reporter, luminescence, 30-36 h | Potency, µM (top dose mostly 46.1 µM), for the others: at the top dose activity change, positive = activation, hits mostly activators | 210,000 compounds, 2.8% hits; further: % of control where 0% means no effect; nearly all actives have a fitted effect of over 55% in size
#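 HEK293 cells carry an SMN2 minigene-luciferase reporter in which exon 7 inclusion puts luciferase in frame. Cells were seeded at 2000 cells/well, attached for 10-12 hours, then exposed to compounds for 30-36 hours at 37C before ONE-Glo luminescence.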
# Rab9 prom act – Rab9 promoter activation; Huh7 Rab9 promoter-luciferase reporter, luminescence, 24 h; Potency, µM (top dose mostly 9.22 µM), inactives show top-dose activation, negative = inhibition, most hits filed as activators; 320,000 compounds, 2.8% hits; further: % of control where 0% means no effect; nearly all actives have a fitted effect of over 60% in size
#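 Steps: seed 1500 Huh7 Rab9-luc cells per well, rest 2 h at 37 °C; add compound in DMSO; incubate 24 h; add luciferase reagent, 10 min ambient; read luminescence.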
# ELG1 genotox – inducers of genotoxicity in HEK293T ELG1-luciferase cells; HEK293T ELG1-luciferase reporter, luminescence, 16 h; Potency, µM (titrated, usually from 46 µM), without a hit: at the highest dose activity change, positive = activation, most hits filed as activators; 330,000 compounds, 1.3% hits; AID 504466; further: % of control where 0% means no effect; nearly all actives have a fitted effect of over 60% in size
#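 16 hr compound incubation (37 °C, 5% CO2) of HEK293T cells carrying luciferase-tagged ELG1; luciferase then measured by ONE-Glo luminescence after 30 min at RT.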
# FLuc modulator – inhibits or activates purified firefly luciferase, miR-21 counter-screen | purified FLuc, Km substrates, luminescence inhibition | P08659 | Potency, µM (series often up to 57.5 µM), inactives show at the highest dose activity change, negative = inhibition, actives largely listed as inhibitors | 360,000 compounds, 6.9% hits | AID 588342;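 further: plate controls were vehicle for no effect and reference inhibitor for full effect; nearly all actives have a fitted effect of over 55% in size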
# Target sequence (P08659 whole entry, looked up): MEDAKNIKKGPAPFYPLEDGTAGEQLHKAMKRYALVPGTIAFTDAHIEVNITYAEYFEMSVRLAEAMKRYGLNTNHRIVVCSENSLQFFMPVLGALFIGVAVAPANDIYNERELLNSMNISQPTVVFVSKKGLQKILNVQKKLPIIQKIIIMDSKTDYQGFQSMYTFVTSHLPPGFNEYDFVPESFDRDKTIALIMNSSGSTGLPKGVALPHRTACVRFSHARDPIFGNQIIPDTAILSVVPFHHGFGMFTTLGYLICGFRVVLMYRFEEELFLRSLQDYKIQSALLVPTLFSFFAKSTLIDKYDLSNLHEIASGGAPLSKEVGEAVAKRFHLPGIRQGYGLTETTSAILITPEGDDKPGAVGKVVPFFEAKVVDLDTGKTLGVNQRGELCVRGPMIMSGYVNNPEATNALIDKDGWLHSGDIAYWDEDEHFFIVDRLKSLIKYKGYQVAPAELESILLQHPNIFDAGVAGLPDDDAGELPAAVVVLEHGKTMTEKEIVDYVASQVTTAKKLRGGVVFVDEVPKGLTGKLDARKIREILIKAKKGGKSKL
#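 Biochemical qHTS of compounds, final roughly 60 µM downward over six points, against 10 nM purified firefly luciferase using Km concentrations of substrates (10 uM D-luciferin, 10 uM ATP) in Tris acetate pH 7.5 buffer; luminescence output.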
# KinaseGlo FLuc – Kinase-Glo luciferase inhibition (counter-screen); Q27757; Kinase-Glo luciferase, ATP luminescence, 8 min; Potency, µM (top dose mostly 38.3 µM), inactives show top-dose activity change, negative = inhibition, actives largely listed as inhibitors; 200,000 compounds, 0.28% hits; AID 1379; further: on the % scale 0 is the no-effect control and ±100 the full control effect; nearly all actives have a fitted effect of over 60% in size
#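 Compounds were added to a substrate mix at pH 7.2 (50 mM imidazole, 10 uM ATP, within the enzyme's linear range), followed by Kinase-Glo detection reagent; luminescence was measured after 8 minutes at ambient temperature.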
# * = called active by the depositor; ? = inconclusive; · = no result given; [ ] = dose if it differs, or a comment. The call rests on the fitted dose curve; in most records, active means well fitted curve in the direction sought with a large enough effect; inconclusive means small, poorly fitted or top-dose-only effect, or another doubt; inactive means no such curve, though single readings can be large; an effect the other way counts as inactive or inconclusive. Potency means the concentration at half of the fitted maximal effect.
SMILES,NPC1 prom act,SMN2 splice enh,Rab9 prom act,ELG1 genotox,FLuc modulator,KinaseGlo FLuc
CCCn1c(=O)c2sccc2n2c(CCCC(=O)NCCOC)nnc12,·,·,·,·,-1%,·
O=C(Nc1ccc2oc(-c3ccccc3Cl)nc2c1)c1ncn[nH]1,1.4µM*,10µM*,3.5µM*,8.2µM*,3µM*,-2%
c1ccc(CN2CCOCC2)cc1,0%,17%,2%,3%,0%,-3%
CN(c1ccc(O)cc1)c1nc(-c2ccccc2)cs1,2.2µM*,?,?,?,?,0%
CC(C)=NNc1nc2c(c(=O)n(C)c(=O)n2C)n1C,7%,·,-4%,1%,-10%,·
Cc1nn2c(=O)cc(COC(=O)c3ccc(NC(=O)c4cccc(Br)c4)cc3)nc2s1,·,·,·,·,-3%,·
O=C(CCS(=O)(=O)c1ccccc1)Nc1nc2ccc(F)cc2s1,4%,·,-4%,-2%,3%,·
CCOC(=O)c1cn2nc(Oc3ccc(C)cc3)ccc2n1,10%,·,?,?,?,·
CSc1ccccc1NC(=O)c1cnc2scc(C)n2c1=O,0%,?,22%,18µM*,?,-4%
COc1ccc(-c2noc(CCC(=O)Nc3cccnc3)n2)cc1,-4%,·,-2%,4%,?,·
Cc1ccc(C)c(NC(=O)c2cc(=O)c3cc(C)cc(C)c3o2)c1,·,-1%,·,·,-1%,·
CCOc1ccc(CCNC(=O)c2ccc3c(c2)nc2n3CCOC2)cc1OCC,·,·,·,·,-1%,·
CCC(C)C(=O)Nc1nc2ccc(OC)cc2s1 (configuration not stated),2.5µM*,·,2.5µM*,?,12µM*,·
Cc1c(CC(=O)N2CCC(C(N)=O)CC2)c(=O)oc2cc3c(cc12)CCC1(CCCCC1)O3,6%,·,-6%,-5%,19µM*,·
CCOc1ccc(CCNC(=O)Cn2nnc(-c3ccc(C(F)(F)F)cc3)n2)cc1OCC,·,-7%,·,·,-2%,·
N#C/C(=C\c1ccncc1)c1nc2ccccc2o1,0%,·,11%,3%,-17%,·
COc1ccccc1Oc1ccc2c(c1)C(=O)N(CC1CCCO1)C2=O (configuration not stated),8%,·,28%,-2%,19µM*,·
C/C(=N\NS(=O)(=O)c1ccc([N+](=O)[O-])cc1)c1ccc(NC(=O)c2ccco2)cc1,11%,18µM*,5%,?,?,-4%
CCNC(=O)NC(=O)CSc1nnc(-c2c[nH]c3ccccc23)o1,-2%,·,3%,-3%,-8%,·
Cc1cc(C(=O)CN2C(=O)c3ccccc3S2(=O)=O)c(C)n1-c1ccccc1,-13%,-16%,-11%,-27%,2.1µM*,-1%
Cc1ccc(-c2cc(-c3cccc(F)c3)n[nH]2)c(O)c1,?,14µM*,4µM*,?,?,1%
COc1ccc([N+](=O)[O-])cc1/C=N/NC(=O)c1nonc1N,-6%,0%,2%,-2%,-1%,2%
NC(C(=O)O)[C@H](O)C(=O)O (some centres not stated),·,3%,·,·,·,·
CC12CCC(C(=O)Nc3nc4ccccc4s3)(OC1=O)C2(C)C (configuration not stated),?,?,?,?,17µM*,-1%
C(=C\c1ccccc1)/C=N/Nc1nc2ccccc2[nH]1,3.2µM*,·,4.5µM*,18µM*,3.8µM*,·
SMILES,NPC1 prom act,SMN2 splice enh,Rab9 prom act,ELG1 genotox,FLuc modulator,KinaseGlo FLuc
O=C(Nc1ccc2sccc2c1)c1cccc(N2C(=O)CCC2=O)c1,?,19%,4µM*,18µM*,8.5µM*,0%
CSc1nc2ccc(NC(=O)c3ccc(F)c(F)c3)cc2s1,?,16µM*,?,?,?,7%
CCOc1ccc(CNC(=O)c2ccc3c(c2)c(C)c(C)n3Cc2ccccc2)cc1OC,·,·,·,·,4%,·
COc1cc(NC(=S)NC(=O)C(C)C)ccc1NC(=O)c1cc2ccccc2o1,0%,-19%,21%,-3%,-1%,2%
CCOc1ccc(-c2nc(CSCC(=O)NCc3ccco3)c(C)o2)cc1,-4%,-65%,-7%,15%,12µM*,-3%
O=C(CCS(=O)(=O)c1ccccc1)Nc1nc2cc3c(cc2s1)OCO3,22%,·,19%,10%,13µM*,·

# Screens as filed in PubChem.
